From PubChem BioAssay (EPA / NIEHS)
Active and inactive are the calls of the source. The calls were made as follows: active = hit-call score of the fitted dose curve at least 0.9, where 1 is the maximum; inactive = score below 0.9.

Assay: APR_HepG2_MicrotubuleCSK_24hr: Apredica 24-hour HepG2 Assay for Microtubule CSK Stabilty (AID 2282909)
Conditions: HepG2 microtubule cytoskeleton imaging, actives raise or lower the signal
Experimental: APR_HepG2_24hr is a cell-based, multiplexed-readout assay that uses HepG2, a human liver cell line, with measurements taken at 24 hours after chemical dosing in a 384-well plate.APR_HepG2_MicrotubuleCSK_24hr is one of 10 assay component(s) measured or calculated from the APR_HepG2_24hr assay. It is designed to make measurements of protein conformation, a form of conformation reporter, as detected with fluorescence intensity signals by HCS Fluorescent Imaging technology.Data from the assay component APR_HepG2_MicrotubuleCSK_24hr was analyzed into 1 assay endpoint. This assay endpoint, APR_HepG2_MicrotubuleCSK_24hr, was analyzed with bidirectional fitting relative to DMSO as the negative control and baseline of activity. Using a type of conformation reporter, measures of protein for gain or loss-of-signal activity can be used to understand the signaling at the cellular-level. Furthermore, this assay endpoint can be referred to as a primary readout, because this assay has produced multiple assay endpoints where this one serves a signaling function. To generalize the intended target to other relatable targets, this assay endpoint is annotated to the cell morphology intended target family, where the subfamily is cell conformation.
Cells were treated with dimethyl sulfoxide (DMSO) as a solvent control at a final concentration of 0.5% v/v or with compounds in DMSO with a resulting final DMSO concentration of 0.5% v/v. Compound treatment was done at concentrations of 0.39, 0.78, 1.56, 3.12, 6.24, 12.5, 25, 50, 100, and 200 uM in duplicate on each plate. Cells were treated with compounds for 1, 24, or 72 hr. Carbonyl […] m-chloro-phenylhydrazone (CCCP) and taxol were used as positive controls for mitochondrial function and cytoskeletal stability, respectively; DMSO served as the negative control for this experiment. Cells were fixed by the direct addition of 50 uL formaldehyde in Hank's Balanced Salt Solution (HBSS) to a final concentration of 3.7%. After incubation in the fixation medium for 30 min at room temperature (293-298 K), cells were rinsed twice with HBSS and treated with cell permeabilization buffer (16 uL of 0.5% Triton X-100) for 10 min at room temperature (293-298 K) before labeling. For mitochondrial membrane potential and mitochondrial measurements, pre-fixed cells were incubated with 50 uL of MitoTracker Red CMXRos (Invitrogen) at a concentration of 250 nM for 30 min before fixation. In the remaining cases, post-fixed cells were labeled by incubation with a multiplexed mixture of primary antibodies in HBSS for 60 min at room temperature (293-298 K) to detect immunoreactivity of c-Jun (1:500), phospho-histone H3 (1:100), phospho-histone H2A.x (1:200), p53 (1:400), alpha-tubulin (1:200) and Hoechst 33342 (2 ug/mL). Cells were labeled for multiplexed imaging on two separate plates: a) Hoechst 33342, MitoTracker Red, phospho-histone H3, and alpha-tubulin, and b) Hoechst 33342, phospho-histone H2A.x, and c-Jun. A final rinse with HBSS (50 uL) was performed before analysis. The primary and secondary antibodies for the proteins were phospho-histone H3 (rabbit anti-phospho-histone H3 and FITC-donkey anti-rabbit IgG), phospho-histone H2A.x (mouse anti-phospho-histone H2A.x and FITC-donkey anti-mouse IgG), c-Jun (rabbit anti-phospho-c-Jun and Cy3-donkey anti-rabbit IgG), p53 (sheep anti-p53 and Cy5-donkey anti-sheep IgG), alpha-tubulin (mouse anti-alpha-tubulin and Cy5-donkey anti-mouse IgG). These antibodies are available as the CellCiphr HepG2 assay kit (Millipore).Digital images of each well were captured using a Cellomics ArrayScan VTI (Thermo Scientific Cellomics) (0.8 NA objective, 0.63x optical coupler, and XF-93 filter set) at 20x magnification. The images were acquired using the autofocus feature of the ArrayScan instrument, which entails the following steps. First, the camera focuses on channel 1 (Hoechst 33342), where nuclei are identified. Second, a Z offset of 1 um is used for capturing mitochondria (MitoTracker Red). […]

SMILES	outcome	AC50
CN(C)C(=S)S	inactive	
CC(C)(C)c1ccccc1O	inactive	
N#Cc1cccnc1	inactive	
Clc1cccc(Cl)c1Cl	inactive	
COc1ccccc1N	inactive	
CCCCCCCCCCCCc1cccc(S(=O)(=O)O)c1	inactive	
CC(C)O.CC(C)O.OCCN(CCO)CCO.OCCN(CCO)CCO.[Ti]	inactive	
Clc1cccc(Cl)c1	inactive	
Oc1cc(Cl)c(Cl)cc1Cl		41.8 µM (active)
O=C(O)C1(c2ccc3c(c2)OC[C@H](Cc2ccc(-c4ccccc4)cc2)[C@H]3O)CCCC1	inactive	
Cc1cc(C)cc(C)c1	inactive	
O=C(N[C@H]1CN2CCC1CC2)c1ccc2c(c1)OCCO2	inactive	
OCCN(CCO)CCO	inactive	
